# Compound activity (PubChem)
# Shown are actives, neighbours in structure and some others; about 21% of the full set was active somewhere.
# Shiga inhibitor = blocks Shiga toxin action in Vero cells. actives 9.2% (n = 290,000). Vero cells, Shiga toxin protein synthesis inhibition reporter. inhibition, % at 38.7 µM; in the data active means inhibition mostly above about 28%, no sharp cut-off; inactive means mostly below about 43%
# Cycloheximide cs = counter-screen hit for Shiga toxin inhibitors, cycloheximide. actives 12% (n = 300,000). cell reporter, cycloheximide protein synthesis inhibition counterscreen. max response, %; in the data active means max response mostly above about 13%, no sharp cut-off; inactive means mostly below about 14%; further: read at 38.3 µM for the half of the compounds with a filed dose
# Pf growth 48h = inhibits P. falciparum growth in the first generation, 48 h; P. falciparum luciferase growth in erythrocytes, 48 h; Potency, µM (top dose mostly 28.7 µM), hits mostly inhibitors; AID 504832; actives 5.9% (n = 310,000)
#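 Here the parasites carry a stable luciferase gene and grow inside erythrocytes in Albumax-based RPMI medium with compound for one erythrocytic cycle. Activity is scored as loss of luminescent signal.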
# Pf growth 96h = inhibits malaria parasite growth, 96 h | P. falciparum luciferase reporter growth, 96 h | Potency, µM (titrated, usually from 28.7 µM), most hits filed as inhibitors | actives 6.9% (n = 320,000) | AID 504834
#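 Delayed-death screen, second-generation endpoint: infected erythrocytes, 2% hematocrit, 0.05% parasitemia final; 96 hours at 37 C, 5% CO2; luciferase detection reagent; luminescence decrease equals reduced growth.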
# NS1 function inh = influenza NS1 inhibition; Potency, µM (top dose mostly 46.1 µM); actives 0.4% (n = 270,000); calls by dose curve; further: actives are rising curves; nearly all actives have a fitted effect of over 50% in size
#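 OD600 was taken as the measure of yeast growth restored by compound in an NS1-expressing S. cerevisiae strain. Cells had been washed out of glucose medium and diluted 1:100 into galactose -URA medium, pH 6.0.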
# Flu NS1 inh = influenza NS1 function inhibition validation | influenza NS1 function cell assay, 15-point titration | shares compounds with NS1 function inh | activity change, negative = inhibition, % at 32.9 µM | 1,400 tested, under 10 active; calls by dose curve
# Flu PR8 replic = influenza NS1 inhibitors: inhibition of influenza A/PR/8/34 replication | shares compounds with NS1 function inh | MDCK infected influenza A/PR/8/34, virus titer TCID50; stronger effect = lower value | virus titer (log TCID50), log10 TCID50 at 5 µM | actives 30% (n = 95); call rule not given here
# Hits are given with their value; - = inactive; ? = inconclusive; . = no result given; [ ] = dose if it differs, or a comment. Unless noted, the call rests on the fitted dose curve; in most records, active means well fitted inhibition curve with a large enough effect; inconclusive means small, poorly fitted or top-dose-only effect, or another doubt; inactive means no such curve, though single readings can be large or run the other way.
SMILES,Shiga inhibitor,Cycloheximide cs,Pf growth 48h,Pf growth 96h,NS1 function inh,Flu NS1 inh,others
CC(C)C[C@H](NC(=O)c1nc[nH]c1C(=O)NCc1ccc(CNC(=O)OC(C)(C)C)cc1)C(=O)OC(C)(C)C,-,-,?,?,8.91µM,-,
C=CCNC(=O)C1CC(=O)N(c2ccc(OCC(=O)Nc3c(C)cccc3C)cc2)C1 (configuration not stated),-,-,-,-,?,-,
O=C(/C=C/c1ccc(Cl)cc1Cl)NC(=S)Nc1ccc(CN2CCOCC2)cc1,-,-,-,-,?,-,
O=C(Cn1cnc2c(oc3ccccc32)c1=O)NCCc1ccccc1,.,.,.,.,5µM,-,
COc1cc(/C=N/n2c(-c3ccc4c(c3)NC(=O)CO4)csc2=Nc2cccc(C)c2)ccc1O,38,33,?,4.7µM,11µM,-,Flu PR8 replic=-
Nc1cc(N)nc(SCC(=O)N2CCN(S(=O)(=O)c3ccccc3)CC2)n1,-,-,-,?,11.2µM,-,
CCOC(=O)C1CCCN(C(=O)Cn2nc(C)c3c(C)n(-c4ccccc4)nc3c2=O)C1 (configuration not stated),-,-,?,-,-,.,
O=C(O)COc1ccc(NC(=O)c2ccc3c(c2)C(=O)N(Cc2ccccc2)C3=O)cc1,-,-,?,-,?,.,
CC1CCC(NC(=O)CNC(=O)Cc2cccc3ccccc23)CC1 (configuration not stated),-,-,-,-,-,.,
Cc1cc(C)c2nc(NC(=O)C3CC(=O)N(Cc4ccco4)C3)sc2c1 (configuration not stated),-,-,-,-,.,.,
COc1cccc(-c2nc(N3CCC(C)CC3)c3ccccc3n2)c1O,-,-,-,-,20µM,-,
Cc1cccc(OCC(=O)NCCN2CCOCC2)c1,-,-,?,-,1.8µM,-,
COc1ccc(N(C)S(=O)(=O)c2cccc(C(=O)OC(C(=O)Nc3cc(C)cc(C)c3)c3ccccc3)c2)cc1 (configuration not stated),-,-,-,-,8.91µM,-,
COc1ccccc1CNS(=O)(=O)c1c(C(=O)N2CCCCC2)c(C)n(C)c1C,-,-,?,-,-,.,
O=C(COc1ccc(Cl)cc1)NNC(=S)NCc1ccccc1,-,-,?,-,5.62µM,?,
Cc1cc2oc(=O)cc(-c3ccccc3)c2c(C)c1-c1ccoc1,-,-,.,.,.,.,
O=C(NCc1ccccc1)C(=O)Nc1nc(C23CC4CC(CC(C4)C2)C3)cs1,-,-,?,-,-,.,
O=C1C(=O)N(Cc2cccnc2)C(c2cccc([N+](=O)[O-])c2)/C1=C(/O)c1ccc2c(c1)OCO2 (configuration not stated),-,-,-,-,-,.,
O=C(CCN1C(=O)C2CC=C(Cl)CC2C1=O)Nc1ccccc1O (configuration not stated),-,-,-,1µM,?,-,
O=C(COC(=O)CNC(=O)c1ccccc1)Nc1cccc(Br)c1,-,-,-,?,-,.,
O=C(NCCc1ccccc1)C1CCC(=O)N(Cc2cccc(C(F)(F)F)c2)C1 (configuration not stated),-,-,-,-,-,.,
CCOc1ccc(Br)cc1S(=O)(=O)Nc1cccc(S(=O)(=O)N(C)c2ccccc2)c1,-,-,-,-,?,.,
CC1CN(C)C(c2ccccc2)C(C)C12NC(=O)NC2=O (configuration not stated),-,-,-,-,?,-,
CCN(CC)c1nc2n(c(=O)n1)CCO2,-,-,-,-,-,.,
C=C1C(=O)C=C[C@]2(C)C[C@@H]3OC(=O)[C@](C)(O)[C@H]3C[C@@H]12,62.9,34.5,11.7µM,14.7µM,?,-,
SMILES,Shiga inhibitor,Cycloheximide cs,Pf growth 48h,Pf growth 96h,NS1 function inh,Flu NS1 inh,others
O=C(CCc1ccc(S(=O)(=O)N2CCOCC2)cc1)N/N=C/c1ccc(O)c(O)c1O,-,-,-,-,-,.,
COc1ccc(C2NC(=O)NC(C)=C2C(=O)OC2CCCC(C)C2)cc1 (configuration not stated),.,-,-,?,-,.,
Cc1cccc(CC(=O)Nc2cc(=O)n(C)c(=O)n2C)c1,-,-,?,?,?,-,
c1ccc(-c2ccc(C3=Nn4c(Cn5nnc6ccccc65)nnc4SC3)cc2)cc1,-,-,?,9.28µM,12.6µM,?,
NC(=O)NC(CC(=O)Nc1cccnc1)c1cccc(Br)c1 (configuration not stated),-,-,?,-,-,.,
COc1ccccc1-n1c(SCC(=O)N2CCCC2)nc2cccnc21,-,-,-,-,2µM,-,
Cc1cc(C)nc(OC(C(=O)O)C(OCCC(C)C)(c2ccccc2)c2ccccc2)n1 (configuration not stated),-,-,-,-,2.5µM,-,
